From PubChem BioAssay AID720492 (Broad Institute, 2013)
Active and inactive are the calls of the source.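 The calls were made as follows: active = unnormalized dose curve rising to cross level 40 at or below the top tested dose; inconclusive = flat fit at moderately raised activity, or poor fit; inactive = the rest.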

Assay: miR-27b level by RT-PCR, dose response, miR-122 / miR-27b project, Huh7 cells, cherry-pick, activator set (AID 720492)
Settings: Huh7 miR-27b levels, qRT-PCR, 48 h; series mostly up to 35 µM

SMILES | outcome
COc1ccc(-c2cnc3c(c2)C(=O)N([C@@H](C)CO)C[C@H](C)[C@H](CN(C)S(=O)(=O)c2ccc(OC)cc2)O3)cc1 | inactive
COc1cccc(-c2ccc3c(c2)O[C@H](CN(C)C(=O)C2CCOCC2)[C@H](C)CN([C@@H](C)CO)S3(=O)=O)c1 | inactive
COc1ccc(S(=O)(=O)N(C)C[C@@H]2Oc3ncc(/C=C/c4ccccc4)cc3C(=O)N([C@@H](C)CO)C[C@@H]2C)cc1 | inactive
CN1C(=O)c2cc(NC(=O)c3cccc(F)c3)ccc2OC[C@@H]2O[C@H](CC(=O)O)CC[C@@H]21 | inactive
C[C@H]1CN([C@@H](C)CO)S(=O)(=O)c2ccc(C#Cc3ccncc3)cc2O[C@@H]1CN(C)C(=O)C1CCOCC1 | inactive
CN1C(=O)c2cc(NC(=O)c3cccc(F)c3)ccc2OC[C@H]2O[C@@H](CC(=O)O)CC[C@H]21 | inactive
CN1C(=O)c2cc(NC(=O)c3cccc(F)c3)ccc2OC[C@H]2O[C@@H](CC(=O)O)CC[C@@H]21 | inactive
C[C@H]1CN([C@@H](C)CO)C(=O)c2cc(C#Cc3ccccc3F)cnc2O[C@@H]1CN(C)C(=O)C1CCCCC1 | inactive
COCC(=O)N(C)C[C@H]1Oc2cc(C#Cc3cccnc3)ccc2S(=O)(=O)N([C@@H](C)CO)C[C@H]1C | inactive
Cc1cccc(NC(=O)Nc2ccc3c(c2)C(=O)N(C)[C@@H]2CC[C@@H](CC(=O)NCc4ccccc4Cl)O[C@H]2CO3)c1 | inactive
CO[C@@H]1CN(C)C(=O)c2cc(NS(=O)(=O)c3ccc(Oc4ccccc4)cc3)ccc2OC[C@H](C)NC[C@@H]1C | inactive
CCCC#Cc1ccc2c(c1)O[C@H](CN(C)C(=O)COC)[C@H](C)CN([C@@H](C)CO)S2(=O)=O | inactive
COCC(=O)N(C)C[C@H]1Oc2cc(-c3ccc(C#N)cc3)ccc2S(=O)(=O)N([C@H](C)CO)C[C@H]1C | inactive
CN1C(=O)c2cc(NC(=O)c3cccc(F)c3)ccc2OC[C@H]2O[C@H](CC(=O)O)CC[C@H]21 | inactive
COCC(=O)N(C)C[C@H]1Oc2cc(-c3ccccc3F)ccc2S(=O)(=O)N([C@H](C)CO)C[C@H]1C | inactive
C[C@@H]1CN([C@@H](C)CO)S(=O)(=O)c2ccc(C#Cc3ccncc3)cc2O[C@@H]1CN(C)C(=O)C1CCOCC1 | inactive
C[C@H]1CN([C@@H](C)CO)S(=O)(=O)c2ccc(C#Cc3ccncc3)cc2O[C@H]1CN(C)C(=O)C1CCOCC1 | inactive
CN1C(=O)c2cc(NC(=O)c3cccc(F)c3)ccc2OC[C@@H]2O[C@@H](CC(=O)O)CC[C@H]21 | inactive
C[C@@H]1CN([C@H](C)CO)S(=O)(=O)c2ccc(C#Cc3ccncc3)cc2O[C@@H]1CN(C)C(=O)C1CCOCC1 | inactive
Cc1cccc(NC(=O)Nc2ccc3c(c2)C(=O)N(C)[C@@H]2CC[C@H](CC(=O)NCc4ccccc4Cl)O[C@H]2CO3)c1 | inactive
COCC(=O)N(C)C[C@H]1Oc2cc(-c3ccc(C#N)cc3)ccc2S(=O)(=O)N([C@@H](C)CO)C[C@H]1C | inactive
